Bioassay records from PubChem BioAssay.
miR-122 inh = miR-122 sensor activation | Huh7 psiCHECK-miR122 Renilla luciferase sensor, 48 h | activation, % at 12.5 µM | 0.14% of 340,000 active;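 active = mean activation of 30% or more, with every replicate also reaching 30%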;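 also: higher luciferase signal means stronger suppression of miR-122 activity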
Of the large screens only hits and unclear results are named; the others gave an inactive call. Only a selection was taken, and hits are over-represented in it overall.

C[C@H](CO)N1C[C@H](C)[C@@H](CN(C)Cc2ccc3c(c2)OCO3)Oc2c(NC(=O)Nc3ccccc3)cccc2C1=O	none
COc1ccc(C(C)(C)C)cc1NS(=O)(=O)c1cccc2cccnc12	none
C[C@H]1CN([C@@H](C)CO)C(=O)c2cc(C#CCc3ccccc3)cnc2O[C@H]1CN(C)C(=O)C1CCCCC1	none
CC(C)C#Cc1ccc2c(c1)O[C@H](CN(C)C(=O)c1ccccc1)[C@@H](C)CN([C@H](C)CO)S2(=O)=O	none
CO[C@@H]1CN(C)C(=O)c2cc(NC(=O)Nc3ccccc3)ccc2OC[C@@H](C)NC[C@@H]1C	none
C[C@@H]1CN([C@H](C)CO)S(=O)(=O)c2ccc(C#C[C@@H](C)O)cc2O[C@@H]1CN(C)C(=O)c1ccncc1	none
C[C@H]1CN([C@@H](C)CO)S(=O)(=O)c2ccc(/C=C/c3ccccc3)cc2O[C@H]1CN(C)C(=O)Nc1cccc(F)c1	none
CCN(C[C@H]1[C@H](c2ccccc2)[C@@H](CO)N1C(=O)COC)S(C)(=O)=O	none
COc1cccc(C(=O)Nc2cc([N+](=O)[O-])ccc2N2CCN(C)CC2)c1	none
C[C@H](CO)N1C[C@H](C)[C@H](CN(C)S(C)(=O)=O)Oc2ncc(-c3cccnc3)cc2C1=O	none
COc1cccc(C#Cc2ccc3c(c2)O[C@H](CN(C)C(C)=O)[C@@H](C)CN([C@@H](C)CO)S3(=O)=O)c1	none
C[C@@H]1CN([C@H](C)CO)C(=O)c2cc(-c3cccc(F)c3)cnc2O[C@H]1CN(C)C(=O)c1ccccn1	none
NC(=O)c1cn(-c2ccccc2)nc1-c1cc2ccccc2oc1=O	miR-122 inh 77.1
CCC(=O)N(C)C[C@@H]1Oc2cc(C#C[C@@H](C)O)ccc2S(=O)(=O)N([C@@H](C)CO)C[C@@H]1C	none
CCCN(C)C[C@@H]1Oc2cc(C#CCN(C)C)ccc2S(=O)(=O)N([C@H](C)CO)C[C@@H]1C	none
C[C@@H]1CN([C@@H](C)CO)C(=O)Cc2cc(NC(=O)C3CCCCC3)ccc2O[C@H]1CN(C)Cc1ccncc1	none
CCC(=O)N(C)C[C@H]1Oc2cc(C#Cc3cccnc3)ccc2S(=O)(=O)N([C@@H](C)CO)C[C@@H]1C	none
CCCCCCCCCCCCCCCC[n+]1ccccc1	miR-122 inh 49
CN1C(=O)c2cc(NC(=O)Cc3ccccc3)ccc2OC[C@@H]2O[C@H](CC(=O)NC3CCC3)CC[C@@H]21	none
O=C(C[C@@H]1C[C@H]2c3cc(NS(=O)(=O)c4ccc(F)cc4)ccc3O[C@H]2[C@H](CO)O1)NCc1ccc(-c2ccccc2)cc1	none
C[C@@H]1CN([C@@H](C)CO)S(=O)(=O)c2ccc(C#Cc3ccccc3F)cc2O[C@@H]1CN(C)C(=O)c1ccc2c(c1)OCO2	miR-122 inh 41.2
C[C@@H]1CN([C@H](C)CO)C(=O)c2cc(-c3ccc(F)cc3)cnc2O[C@H]1CN(C)Cc1cccnc1	none
C[C@H]1CN([C@@H](C)CO)S(=O)(=O)c2ccc(-c3ccncc3)cc2O[C@H]1CN(C)Cc1cncnc1	none
O=C(OCn1ncc(Cl)c(Cl)c1=O)c1ccccc1Cl	miR-122 inh 61
CCOC(=O)/C(=C\C=C1/Sc2ccccc2N1CC)C(C)=O	miR-122 inh 52.1
COc1ccc(NS(=O)(=O)c2cc(C)ccc2C)cc1	none
Cc1ccc(-c2cnc3c(c2)C(=O)N([C@@H](C)CO)C[C@@H](C)[C@H](CN(C)C(=O)c2ccncc2)O3)cc1	none
C[C@@H]1CN([C@@H](C)CO)S(=O)(=O)c2ccc(C#CC3(O)CCCC3)cc2O[C@@H]1CN(C)C(=O)c1cccnc1	miR-122 inh 47.0
O=C(c1cccc(F)c1)N1C[C@H]2[C@@H](c3ccccc31)[C@@H](CO)N2C(=O)c1ccc(F)cc1	none
C[C@H](CO)N1C[C@H](C)[C@H](CN(C)C(=O)C2CC2)Oc2cc(C#Cc3cccnc3)ccc2S1(=O)=O	none
CCCn1c(CC)nc([N+](=O)[O-])c1S(=O)(=O)c1ccccc1	miR-122 inh 47.9
C[C@@H]1CN([C@@H](C)CO)C(=O)c2cc(C#Cc3ccc(F)cc3)cnc2O[C@@H]1CN(C)C(=O)c1ccccc1F	none
CCCC(=O)Nc1ccc2c(c1)OC[C@H](C)N(C)C[C@H](C)[C@H](OC)CN(C)C2=O	none
COCC#Cc1cnc2c(c1)C(=O)N([C@@H](C)CO)C[C@H](C)[C@@H](CN(C)C(=O)Nc1c(C)noc1C)O2	none
CCC(=O)N1[C@H](CO)[C@H](c2ccccc2)[C@@H]1CN(CC)C(=O)c1cccc(F)c1	none
Cc1noc(C)c1S(=O)(=O)N(C)C[C@@H]1Oc2c(NC(=O)C3CCCCC3)cccc2C(=O)N([C@H](C)CO)C[C@@H]1C	none
C[C@@H]1CN([C@@H](C)CO)S(=O)(=O)c2ccc(-c3ccccc3F)cc2O[C@@H]1CN(C)Cc1cccnc1	miR-122 inh 49.0
C[C@H](CO)N1C[C@H](C)[C@@H](CN(C)Cc2ccccc2)Oc2cc(-c3cncnc3)ccc2S1(=O)=O	none
C[C@@H]1CN([C@H](C)CO)C(=O)c2cc(/C=C/c3ccccc3)cnc2O[C@@H]1CN(C)Cc1ccccc1F	none
COc1cccc(NS(=O)(=O)c2ccc(Br)s2)c1	none
CCCCNC(=O)Nc1nnc(-c2ccc(OCC)cc2)o1	miR-122 inh 35.9
COc1cc(/C=C2/CCC/C(=C\c3cc(O)c(OC)c(Cl)c3)C2=O)cc(Cl)c1O	none
C[C@H](O)C#Cc1cnc2c(c1)C(=O)N([C@@H](C)CO)C[C@H](C)[C@@H](CN(C)C(=O)CN(C)C)O2	none
C[C@H](O)C#Cc1ccc2c(c1)O[C@@H](CN(C)Cc1cncnc1)[C@@H](C)CN([C@H](C)CO)S2(=O)=O	none
CC(C)CC#Cc1cnc2c(c1)C(=O)N([C@@H](C)CO)C[C@@H](C)[C@H](CN(C)C(=O)CC1CC1)O2	none
CCCCOc1ccc(S(=O)(=O)Nc2ccc(NC(C)=O)cc2)cc1	none
CNC[C@H]1Oc2cc(C#CCC3CCCC3)ccc2S(=O)(=O)N([C@H](C)CO)C[C@H]1C	none
CCN1CCN(Cc2ccc(NC(=O)c3ccc(C)c(NC(=O)c4c[nH]c5cc(C(F)(F)F)ccc5c4=O)c3)cc2C(F)(F)F)CC1	miR-122 inh 32.8
COCC#Cc1cnc2c(c1)C(=O)N([C@H](C)CO)C[C@@H](C)[C@H](CN(C)C(=O)C1CCOCC1)O2	none
C[C@@H]1CN([C@H](C)CO)C(=O)c2cc(C#C[C@@H](C)O)cnc2O[C@H]1CN(C)C(=O)CN(C)C	none
C[C@H](CO)N1C[C@H](C)[C@H](CN(C)C(=O)Cc2ccccn2)Oc2cc(-c3ccc(C(=O)N(C)C)cc3)ccc2S1(=O)=O	none
COc1cccc(S(=O)(=O)N(C)C[C@@H]2Oc3ncc(C#Cc4ccccc4)cc3C(=O)N([C@H](C)CO)C[C@@H]2C)c1	none
CCC(=O)N(C)C[C@@H]1Oc2ncc(C#Cc3cccnc3)cc2C(=O)N([C@@H](C)CO)C[C@H]1C	none
CNC[C@@H]1Oc2cc(-c3ccc(OC)cc3)ccc2S(=O)(=O)N([C@H](C)CO)C[C@H]1C	none
C[C@H]1CN([C@@H](C)CO)C(=O)c2cc(/C=C/c3ccccc3)cnc2O[C@H]1CN(C)Cc1ccccc1F	none
COCC(=O)N(C)C[C@H]1Oc2ncc(/C=C/c3ccccc3)cc2C(=O)N([C@H](C)CO)C[C@@H]1C	none
COc1cccc(C#Cc2ccc3c(c2)O[C@@H](CN(C)C(=O)CN2CCOCC2)[C@H](C)CN([C@@H](C)CO)S3(=O)=O)c1	none
COCC(=O)N(C)C[C@H]1Oc2cc(C#Cc3cccnc3)ccc2S(=O)(=O)N([C@@H](C)CO)C[C@H]1C	miR-122 inh 58.9
CC(C)C#Cc1ccc2c(c1)O[C@@H](CN(C)C(=O)NC(C)C)[C@@H](C)CN([C@H](C)CO)S2(=O)=O	none
